Screening data: PubChem, National Center for Advancing Translational Sciences (NCATS)
Sampled rows, rich in hits. Any-hit rate of the full collection: about 19%.
IL-1B inflam inh – blocks inflammasome-driven IL-1 beta release. THP-1 LPS/ATP IL-1B secretion, AlphaLISA, 16 h; active compounds read low. activity change, % at 57.5 µM. 360,000 compounds, 4.7% hits; in the data active = activity change below about -50%; inconclusive = mostly about -30% to -49%
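Secreted IL-1B measured by AlphaLISA bead assay after 16 h compound exposure of THP-1 cells; compounds (final up to 57.5 uM) added 1 h before LPS (250 ng/mL) and ATP (1.25 mM) stimulation; lower signal means less secretion.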
DT40 TDP1 no CPT – qHTS for Inhibitors of human tyrosyl-DNA phosphodiesterase 1 (TDP1): qHTS in cells in absence of CPT; AID 686978, 2013; 420,000 compounds, 15% hits; DT40 Tdp1-/- hTDP1 cells, no CPT, ATP luminescence, 48 h; Potency, µM (top dose mostly 46.2 µM), most hits filed as inhibitors; also: nearly all actives have a fitted effect of over 55% in size
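Chicken DT40 Tdp1-/- cells stably complemented with human TDP1 were seeded at 400 cells/well with DMSO in place of 20 nM camptothecin. After compound pinning, cells grew at least 48 hr at 37 °C; viability read by CellTiter-Glo luminescence.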
HT1080-NT tox – kills 2HG-producing HT-1080-NT fibrosarcoma cells; HT-1080-NT fibrosarcoma viability, CellTiter-Glo ATP luminescence, 48 h; Potency, µM (titrated, usually from 46.1 µM), most hits filed as cytotoxic; 360,000 compounds, 1.6% hits; AID 686970;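 also: NT is the 2HG producing partner of a matched IDH1 knockdown line; nearly all actives have a fitted effect of over 55% in size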
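Toxicity toward the 2HG-producing NT line was scored as %Activity, normalised to DMSO and no-cell wells, from CellTiter-Glo luminescence after 48 hours' treatment.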
ELG1 DNA repair – inhibitors of ELG1-dependent DNA repair in HEK293T cells; HEK293T ELG1-luciferase reporter, luminescence, 16 h; DNA damage induced by 5-fluorouridine; Potency, µM (titrated, usually from 46.1 µM), hits mostly inhibitors; 330,000 compounds, 2.3% hits; also: nearly all actives have a fitted effect of over 55% in size
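Overnight (16 hr) co-exposure of 2,000 cells/well to 5-fluorouridine and compound at 37 °C preceded detection. Luciferase was quantified via ONE-Glo luminescence; loss of signal denotes inhibition.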
TDP1 cell CPT – growth inhibition of DT40 Tdp1-/-;hTDP1 cells with camptothecin (screen for TDP1 inhibitors) | 420,000 compounds, 12% hits | chicken DT40 Tdp1-/-;hTDP1 cells + 20 nM CPT, ATP luminescence, 48 h | Potency, µM (series often up to 46.2 µM), most hits filed as inhibitors; also: nearly all actives have a fitted effect of over 55% in size
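Cell growth measured by CellTiter-Glo luminescence after a minimum 48 h, 37 C compound exposure with 20 nM CPT in Tdp1-knockout DT40 cells stably expressing hTDP1, seeded 400/well; qHTS titration format.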
HT1080 IDH1KD tx – toxicity to HT-1080 IDH1 knockdown cells (counter line); HT-1080 IDH1 knockdown viability, ATP luminescence, 48 h; Potency, µM (highest dose often 46.1 µM), actives largely listed as cytotoxic; 360,000 compounds, 2% hits; AID 686971
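IDH1KD HT-1080 cells, 750/well, RPMI + 5% FBS; compound pinned after 2 h settling; 48 h, 37 °C; CellTiter-Glo luminescence; % activity normalised to DMSO and no-cell wells; curves fitted, classed by r2 and efficacy.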
Numbers stand for hits; 0 = inactive; ? = inconclusive; - = no result shown; [ ] = remark or other dose. Unless noted, calls follow the shape of the dose curve; as a rule, active = well fitted curve in the direction sought with a large enough effect; inconclusive = small, poorly fitted or top-dose-only effect, or another doubt; inactive = no such curve, though single readings can be large; an effect the other way counts as inactive or inconclusive.

SMILES | IL-1B inflam inh | DT40 TDP1 no CPT | HT1080-NT tox | ELG1 DNA repair | TDP1 cell CPT | HT1080 IDH1KD tx
O=C(CC12CC3CC(CC(C3)C1)C2)Nc1ccccc1N1CCOCC1 | 0 | 10µM | 0 | 0 | ? | 0
O=C(COC(=O)c1ccccc1Cl)NCc1cccs1 | 0 | 0 | 0 | - | 0 | 0
Fc1ccccc1N1CCN(Cc2nnc(-c3ccc4c(c3)OCO4)o2)CC1 | - | 0 | - | - | ? | -
Cc1ccc(OC(=O)c2cc(-c3ccc4c(c3)OCCO4)on2)cc1C | - | 0 | - | - | 0 | -
Cc1ncsc1CCC(=O)N1CCCC(Nc2ccc(C(C)C)cc2)C1 (stereo not drawn) | 0 | 26µM | 0 | 0 | ? | 0
COc1ccc(Nc2nc(Nc3ccc(OC)cc3OC)nc(N3CCOCC3)n2)c(OC)c1 | - | 13µM | - | - | 15µM | -
CCOC(=O)C1(CCOc2ccccc2)CCN(Cc2cccc(-n3cccn3)c2)CC1 | 0 | 16.4µM | 0 | ? | 16.4µM | ?
O=c1c(CCc2ccccc2)nc2cnc(N3CCNCC3)nc2n1Cc1ccc(F)cc1 | - | ? | - | - | 1µM | -
Cc1c2cnn(CC(=O)NC(C)C)c(=O)c2c(C)n1Cc1cccc(Cl)c1 | - | ? | - | - | 0 | -
O=C(Nc1cccc(Cl)c1)C1CCCN(c2nn3cc(-c4ccc(F)cc4)nc3s2)C1 (stereo not drawn) | - | 23.1µM | - | - | ? | -
COc1ccccc1-c1ccnc(-n2ncc(C(=O)NC(C)(C)CO)c2C2CC2)n1 | - | 0 | - | - | 0 | -
O=C(COC(=O)c1ccc(Cl)nc1)NCCC1=CCCCC1 | 0 | 0 | 0 | 0 | 0 | 0
CCCC(=O)c1cc(O)c(O)cc1O | - | 17.2µM | - | - | ? | -
COc1ccc(CNC(=O)c2cc(C)nc3ccccc23)cc1OC | 0 | 0 | 0 | 0 | 0 | 0
O=[N+]([O-])c1cc(S(=O)(=O)c2ccc(N3CCCCC3)c([N+](=O)[O-])c2)ccc1N1CCCCC1 | 0 | 21µM | 0 | 0 | ? | 0
Cc1nc2c(c(=O)c3ccccc3n2C)c(=O)n1C1CCCCCC1 | 0 | 0 | 0 | ? | 0 | 0
Cn1c(Cc2ccccc2)nnc1SCc1cc(=O)n2ccsc2n1 | 0 | 0 | 0 | ? | 0 | 0
COc1ccccc1CNC(=O)c1c(O)nc2c(C)cccn2c1=O | - | ? | - | - | 0 | -
O=C(c1ccco1)N1CCN(Cc2c(Cl)cccc2Cl)CC1 | 0 | 9.2µM | 0 | ? | ? | 0
C=CC[C@@H](CC(=O)N[C@@H](CO)Cc1ccccc1)C(=O)N[C@H](COC(=O)[C@@H](CC=C)Cc1ccc(F)cc1)Cc1c[nH]c2ccccc12 | 0 | ? | 0 | ? | ? | 0
COc1ccc(NC(=O)C(c2ccc(C(F)(F)F)cc2)n2c(=O)c(-c3cc4ccccc4[nH]3)nc3ccccc32)cc1 (stereo not drawn) | 0 | ? | ? | - | 18µM | ?
CC1(C(=O)NS(=O)(=O)c2cccc(F)c2)CCN1C(=O)C1CCCCC1 (stereo not drawn) | 0 | 0 | 0 | - | 0 | 0
CCN(c1ccccc1)S(=O)(=O)c1ccc(Cl)c(NC(=O)CN2C(=O)NC3(CCCC3)C2=O)c1 | ? | 18µM | 0 | 0 | ? | 0
COc1ccc(-n2nnnc2SCC(=O)NCCc2ccccc2)cc1 | - | ? | - | - | 0 | -
C[n+]1c(/C=C/c2ccc(F)cc2)ccc2ccccc21 | - | 2.5µM | - | - | 3.5µM | -
SMILES | IL-1B inflam inh | DT40 TDP1 no CPT | HT1080-NT tox | ELG1 DNA repair | TDP1 cell CPT | HT1080 IDH1KD tx
O=C(NCCN1C(=O)S/C(=C\c2ccc(Cl)c(Cl)c2)C1=O)c1cnccn1 | 0 | ? | 0 | 0 | ? | 0
CC(C)CC1(C)NC(=O)N(CC(=O)Nc2ccc3c(c2)CCC3)C1=O (stereo not drawn) | 0 | 26µM | ? | 0 | ? | 0
Fc1ccc(-c2nc(-c3cnccn3)no2)c(Cl)c1 | 0 | ? | 0 | ? | 0 | 0
Cc1ccc(NC(=O)CSc2nnc(-c3n[nH]c4ccccc34)n2-c2ccccc2)c(C)c1 | -51 | ? | 0 | 23µM | 15µM | ?
COc1ccc(N(C(=O)c2cnccn2)C(C(=O)NC2CCCCC2)c2ccccc2)cc1 (stereo not drawn) | 0 | 0 | 0 | 0 | 0 | 0
O=c1oc2ccccc2cc1-c1csc(NN=C2CCCCC2)n1 | 0 | 18.4µM | ? | ? | ? | 0
